From PubChem BioAssay (EPA / NIEHS) come the findings set out here.

Inconclusive results are not listed. Activity calls are given as the source filed them. How the source made its calls: active means hit-call score of the fitted dose curve at least 0.9, where 1 is the maximum; inconclusive means response in the unintended direction; inactive means score below 0.9.

The assay is described as follows: CCTE_Simmons_CellTiterGLO_HEK293T: Viability Assessment in CCTE's Assays for Thyroperoxidase (TPO) Inhibition, Simmons Lab (AID 2283665).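 On AC50: cells exposed to compound for 24 h before readout; actives reduce ATP signal below DMSO vehicle meaning cytotoxicity.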 As to the method:
CCTE_Simmons_CellTiterGLO_HEK293T is a cell-based, single-readout assay that uses HEK293T, a human kidney cell line, with measurements taken at 24 hours after chemical dosing in a 384-well plate.CCTE_Simmons_CellTiterGLO_HEK293T is the assay component measured from the CCTE_Simmons_CellTiterGLO_HEK293T assay. It is designed to make measurements of ATP content, a form of viability reporter, as detected with bioluminescence signals by Luciferase-coupled ATP quantitation technology. This is a secondary cytotoxicity assay to CCTE_Simmons_AUR_TPO to estimate a cellular tolerance limit.Data from the assay component CCTE_Simmons_CellTiterGLO_HEK293T was analyzed at the endpoint, CCTE_Simmons_CellTiterGLO_HEK293T, in the positive analysis fitting direction relative to DMSO as the negative control and baseline of activity. Using a type of viability reporter, measures of ATP content for loss-of-signal activity can be used to understand the viability. This assay was run in parallel with aeid 1508 as a means of indicating the range of chemical cytotoxicity or reactivity. To generalize the intended target to other relatable targets, this assay endpoint is annotated to the cell cycle intended target family, where the subfamily is cytotoxicity.
Human HEK293T cells (GenHunter; Nashville, Tennessee) were seeded overnight in 384-well, solid white assay plates (Greiner, BioExpress) at a density of 10 000 cells per well in 65 ul Dulbecco's Modified Eagle Medium (Life Technologies; Carlsbad, California) supplemented with 1% fetal bovine serum (HyClone; Logan, Utah). Test compounds were administered using the HDRT as described earlier to achieve a 0.5% final DMSO concentration. Cells were then incubated at 37C for 24 hr in a humidified 5% CO2 incubator. Cell Titer Glo (Promega; Madison, WI) reagent (25 ul) was then added by the BioTek MicroFlo and microplates were incubated at room temperature in the dark for 20min. Plates were read on a plate reader (FLUOStar Optima) using an endpoint luminescence protocol (top read). Three biological replicates of technical singles were run for every chemical concentration tested. A titrated range of DCNQ served as a positive control on each plate of the cytotoxicity screening assay.Test chemicals were administered as a titrated series of 8 concentrations from 5 nM up to 87.5 uM [final] for 24 hours prior to single endpoint detection. Three biological replicates of technical singles were run for every chemical concentration tested. Dimethylsulfoxide [DMSO] was used as the vehicle control. Dichlone [DCNQ] was used as the positive control and was administered as a titrated series of 8 concentrations from 1 nM up to 100 uM [final].
On the technique in general: ATP-based viability assays read luminescence as a measure of living cells.
One may read the AC50 as the concentration at which the activity in the assay is half-maximal. For the compound `OC12N=C(c3ccccc3)SC1Cc1cc(Cl)ccc12` (centres undefined), the AC50 was 29.7 µM (active).
For the compound `CN(C[C@@H](CC[N+]12CCC(C3CCCCC3)(CC1)CC2)c1ccc(Cl)c(Cl)c1)C(=O)c1cc(C(F)(F)F)cc(C(F)(F)F)c1`, the AC50 is 9.54 µM (active).
On the same count and under the same terms, then `COc1cc(C(=O)NC2CCN(C)CC2)ccc1Nc1ncc2c(n1)N(C1CCCC1)CC(F)(F)C(=O)N2C`, with 15.3 µM (active); and `NCc1cccc(C2CCN(C(=O)c3ccc(C#Cc4ccccc4F)o3)CC2)c1`, with 9.98 µM (active); and `CC(C)(C)c1cc(/C=C2\SC(N)=NC2=O)cc(C(C)(C)C)c1O`, with 8.58 µM (active).
Still for that read-out and setting: the figure for `CCN(Cc1cccc(S(=O)(=O)O)c1)c1ccc(C(=C2C=CC(=[N+](CC)Cc3cccc(S(=O)(=O)O)c3)C=C2)c2ccccc2S(=O)(=O)[O-])cc1` is 4.21 µM (active).
With `O=C1O[C@H]([C@@H](O)CO)C(O)=C1O`, the compound was called inactive.
As for `CCOC(=O)O[C@H](C)OC(=O)c1ccc2c(c1)cc(C(=O)NC1CCN(C(C)C)CC1)n2Cc1cc(-c2ccc(Cl)s2)on1`, the AC50 is 2.11 µM (active).
For the compound `Oc1ccc2ccccc2c1`, the compound was called inactive.
With `CN(C)c1ccc(C(=C2C=CC(=[N+](C)C)C=C2)c2ccc(N(C)C)cc2)cc1`, the concentration at half-maximal activity (AC50) is 0.955 µM (active).
For the compound `CCCOC(=O)c1cc(O)c(O)c(O)c1`, the AC50 was 22.6 µM (active).
Still for that read-out and setting: then `CC(C)(C)c1csc(-c2cc3cc(OCc4ccccc4CC(=O)O)ccc3o2)n1`, with 22.4 µM (active).
Regarding `CO[C@H]1/C=C/O[C@@]2(C)Oc3c(C)c(O)c4c(O)c(c(/C=N/N5CCN(C)CC5)c(O)c4c3C2=O)NC(=O)/C(C)=C\C=C\[C@H](C)[C@H](O)[C@@H](C)[C@@H](O)[C@@H](C)[C@H](OC(C)=O)[C@@H]1C`, the result was inactive.
Still for that read-out and setting: the entry for `C[C@]12CC[C@@H]3c4ccc(O)cc4CC[C@H]3[C@@H]1CC[C@H]2O` is “inactive”.
Regarding `O=C(Nc1ccc(Cl)cc1)Nc1ccc(Cl)c(Cl)c1`, the AC50 is 1.73 µM (active).
For the compound `CCCCCCCCOC(=O)c1cc(O)c(O)c(O)c1`, the half-maximal activity concentration (AC50) is 7.69 µM (active).
The same measure, in the same setting: the figure for `CC/C(=C(/CC)c1ccc(O)cc1)c1ccc(O)cc1` is 8.59 µM (active).
Consider `O=C(O)Cc1cc(I)c(Oc2ccc(O)c(I)c2)c(I)c1`, for which the call was inactive.
Take `CC(C)(c1cc(Br)c(O)c(Br)c1)c1cc(Br)c(O)c(Br)c1`: the concentration at half-maximal activity (AC50) is 14.7 µM (active).
In the case of `CC(=O)N1CCN(c2ccc(OC[C@H]3CO[C@](Cn4ccnc4)(c4ccc(Cl)cc4Cl)O3)cc2)CC1`, the AC50 is 1.26 µM (active).
`O=C1CCC(C2CCCCC2)CC1`: the half-maximal activity concentration (AC50) is 43.8 µM (active).
As to `Oc1ccccc1`, the result was inactive.
`Cc1c2ccccc2c(C)c2c1ccc1ccccc12`: the AC50 was 17.2 µM (active).
Same read-out and setting: then `CCCCCc1ccc(N)cc1`, with 26.7 µM (active).
